Assay outcomes as filed in PubChem.
C diff growth: C. difficile growth inhibitors, primary screen, HTS; Clostridium difficile clinical isolate growth, OD600, 24 h; active compounds read low; growth activity, negative = inhibition, % at 16 µg/mL (by protocol); 86,000 compounds, 0.25% hits; AID 1259249, 2017;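 active = mean growth activity at or below -80% and every replicate also at or below -80%; inconclusive = mean at or below -80% but some replicate above -80%; inactive = mean growth activity above -80%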;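 also: 0% = DMSO wells and -100% = levofloxacin 16 µg/mL wells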
Pf Dd2 inh: P. falciparum Dd2 growth inhibitors, primary screen, SYBR Green fluorescence, single dose replicates | AID 1159554, 2015 | 94,000 compounds, 2.3% hits | 72 h; active compounds read low | activity change, % at 10 µM; in the data active = activity change below about -80%; inconclusive = no clear call, values can overlap the other calls
T cruzi growth-1: T. cruzi intracellular proliferation inhibitors, primary screen, cell-based, beta-gal Tulahuen parasites, NIH3T3 host, luminescence | inhibition, % at 8.34 µM | T. cruzi beta-gal in NIH3T3, GalScreen luminescence, 90 h | 77,000 compounds, 5.9% hits;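 active = mean inhibition above about 93%, with at least 55% of replicates each passing it, limit read from the data, passing the limit was not always enough; inconclusive = only one of those two conditions holds; inactive = neither condition holds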
T cruzi growth-2: T. cruzi intracellular proliferation inhibitors, confirmation, cell-based, NIH3T3 host, beta-gal parasite, luminescence, cherry-pick. 5,600 compounds, 72% hits. inhibition, % at 8.35 µM. AID 651739, 2012. T. cruzi beta-gal in NIH3T3, GalScreen luminescence, 90 h. shares compounds with T cruzi growth-1;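 active = mean replicate inhibition above about 95% and at least 55% of replicates individually reaching it, limit read from the data; inconclusive = only one of the two criteria is met; inactive = neither criterion is met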
T cruzi growth-3: inhibitors of intracellular T. cruzi replication, confirmation, NIH3T3 host cells, beta-gal parasites, cherry-pick, set 2; 5,600 compounds, 21% hits; T. cruzi beta-gal in NIH3T3, GalScreen luminescence, 90 h; shares compounds with T cruzi growth-1; inhibition, % at 2.09 µM;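 active = mean inhibition above about 95%, with at least 55% of replicates also reaching it, limit read from the data; inconclusive = meets just one of the two conditions; inactive = meets neither condition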;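 also: plate controls were neutral control median for no effect and positive control median for full effect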
NIH3T3 tox: cytotoxicity in mouse NIH/3T3 fibroblasts, confirmation, cytotoxicity control for T. cruzi proliferation inhibitor project, cell-based, cherry-pick, single point; cytotoxicity (signal decrease), % at 8.35 µM; NIH/3T3 viability, CellTiter-Glo ATP luminescence, 90 h; 5,600 compounds, 14% hits; shares compounds with T cruzi growth-1; AID 651742, 2012;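 active = mean signal decrease across replicates above about 35% based on untreated-well scatter, with enough replicates individually passing, limit read from the data; inconclusive = no rule stated though some were filed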;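 also: 0% = median of neutral control wells and 100% = median of positive control wells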
3T3 cytotox 2: NIH/3T3 fibroblast cytotoxicity, confirmation, cytotoxicity control, cell-based, cherry-pick, single point, set 2; shares compounds with T cruzi growth-1; NIH/3T3 viability, CellTiter-Glo ATP luminescence, 90 h; inhibition, % at 24.9 µM; 5,600 compounds, 56% hits;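 active = mean loss of cell viability signal at or above a set limit, and enough replicates individually reaching it; inconclusive = meets only the mean limit or only the replicate share; inactive = meets neither condition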;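 also: 0% = median of neutral control wells and 100% = median of positive control wells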
* marks the source's active call; other numbers are inactive results; ? = inconclusive; . = no result given. Most compounds without a hit are left out; they make up all but 6.8% or so of the library.

SMILES	C diff growth	Pf Dd2 inh	T cruzi growth-1	T cruzi growth-2	T cruzi growth-3	NIH3T3 tox	3T3 cytotox 2
C[C@@H]1CN([C@@H](C)CO)C(=O)c2cc(NS(=O)(=O)c3ccc(F)cc3)ccc2O[C@@H](C)CCCCO[C@H]1CN(C)C(=O)CCC(F)(F)F	-1	-4	.	.	.	.	.
CCCC(=O)N1CCC2(CC1)CN(C(=O)Cc1ccccn1)[C@H](CO)c1[nH]c3cc(OC)ccc3c12	3	11	.	.	.	.	.
COc1ccc(NC(=O)Nc2ccc3c(c2)C(=O)N([C@@H](C)CO)C[C@H](C)[C@@H](CN(C)S(=O)(=O)c2ccccc2)OCCCC[C@H](C)O3)cc1	-5	-55	31	.	.	.	.
Cc1ccc(-c2ccc([C@H]3[C@@H](CO)N4CCCCN(C(=O)c5ccc(F)cc5)C[C@@H]34)cc2)cc1	49	-13	113*	108*	86	26	105*
Cc1ccc(S(=O)(=O)N[C@@H]2CC[C@H](CCn3cc(C(C)C)nn3)O[C@H]2CO)cc1	-3	-30	65	.	.	.	.
CCC(=O)N1CCC2(CC1)CN(CC1CCCCC1)[C@H](CO)c1c2c2ccc(OC)cc2n1C	.	42	.	.	.	.	.
Cc1ccccc1S(=O)(=O)N1C[C@H](O)COC[C@@H]2O[C@@H](CC(=O)N3CCN(C)CC3)CC[C@H]21	0	.	1	.	.	.	.
C[C@H]1CN([C@@H](C)CO)C(=O)Cc2cc(NC(=O)c3ccncc3)ccc2O[C@H]1CN(C)Cc1ccc(C(F)(F)F)cc1	3	-4	16	.	.	.	.
Cc1ccc(S(=O)(=O)N(C)C[C@@H]2Oc3cc(-c4cccc(F)c4)ccc3S(=O)(=O)N([C@H](C)CO)C[C@H]2C)cc1	8	-58	104*	92	78	69*	47*
CCCNC(=O)N1CCC2(CC1)CN(C(=O)CC1CC1)[C@@H](CO)c1c2c2ccc(OC)cc2n1C	10	1	.	.	.	.	.
C[C@@H]1CN([C@@H](C)CO)C(=O)c2cc(NC(=O)C3CCCCC3)ccc2O[C@@H](C)CCCCO[C@H]1CN(C)S(=O)(=O)c1ccccc1	-2	-72	22	.	.	.	.
C/C=C/c1ccc2c(c1)O[C@@H](CN(C)Cc1ccc(F)cc1)[C@H](C)CN([C@@H](C)CO)S2(=O)=O	14	-60	118*	99*	105*	54*	104*
CCCN1C[C@@H](C)[C@H](OC)CN(C)C(=O)c2ccc(NC(=O)c3ccccc3F)cc2OC[C@H]1C	.	-46	54	.	.	.	.
C[C@@H]1CN([C@@H](C)CO)S(=O)(=O)c2ccc(-c3ccccc3)cc2O[C@H]1CN(C)CC1CCCC1	9	-78	96*	97*	106*	58*	104*
Cc1noc(C)c1S(=O)(=O)N(C)C[C@H]1Oc2c(NC(=O)C3CCOCC3)cccc2C(=O)N([C@H](C)CO)C[C@H]1C	.	3	-11	.	.	.	.
CS(=O)(=O)N1CCCCN2[C@H](CO)[C@H](c3ccc(C#Cc4ccccn4)cc3)[C@@H]2C1	-4	-8	113*	89	48	0	12
C[C@H]1CN([C@@H](C)CO)C(=O)c2cccc(NC(=O)Nc3ccc(C(F)(F)F)cc3)c2O[C@@H]1CN(C)Cc1ccc(C(F)(F)F)cc1	27	11	59	.	.	.	.
O=C(Nc1ccccc1)N1CCCCN2[C@H](CO)[C@@H](c3ccc(C#Cc4ccccc4)cc3)[C@H]2C1	42	-60	60	.	.	.	.
Cc1noc(C)c1NC(=O)Nc1ccc2c(c1)C(=O)N([C@@H](C)CO)C[C@H](C)[C@@H](CN(C)C(=O)Cc1ccccc1)OCCCC[C@H](C)O2	-5	-35	74	.	.	.	.
CC(C)CC#Cc1ccc2c(c1)O[C@H](CN(C)Cc1ccccc1)[C@H](C)CN([C@H](C)CO)S2(=O)=O	17	-51	104*	87	109*	16	105*
O=C(C[C@@H]1C[C@H]2c3cc(NC(=O)NC4CCCCC4)ccc3O[C@H]2[C@@H](CO)O1)NCc1ccccc1	.	-10	52	.	.	.	.
CCCC#Cc1ccc2c(c1)O[C@@H](CN(C)C(=O)C1CC1)[C@@H](C)CN([C@H](C)CO)S2(=O)=O	-1	-30	63	.	.	.	.
C[C@@H]1CN([C@@H](C)CO)S(=O)(=O)c2ccc(C#CCN(C)C)cc2O[C@H]1CN(C)C(=O)c1ccccc1F	-2	-37	101*	109*	89	11	6
C[C@H]1CCCCO[C@H](CN(C)C(=O)CCCN(C)C)[C@@H](C)CN([C@@H](C)CO)C(=O)c2cc(NC(=O)C3CCCCC3)ccc2O1	0	13	7	.	.	.	.
C[C@H]1CN([C@@H](C)CO)S(=O)(=O)c2ccc(C3=CCCCC3)cc2O[C@@H]1CN(C)S(=O)(=O)c1ccc(F)cc1	4	-60	117*	92	108*	?	55*
SMILES	C diff growth	Pf Dd2 inh	T cruzi growth-1	T cruzi growth-2	T cruzi growth-3	NIH3T3 tox	3T3 cytotox 2
COc1cccc(C#Cc2ccc([C@H]3[C@@H](CO)N4C(=O)CN(C(=O)C5CC5)C[C@H]34)cc2)c1	-6	-3	.	.	.	.	.
CN1C(=O)c2cc(NC(=O)c3ccc(F)c(F)c3)ccc2OC[C@@H]2O[C@@H](CC(=O)N[C@H]3CCN(Cc4ccccc4)C3)CC[C@H]21	7	.	99*	?	84	-19	-1
C[C@@H]1CN([C@@H](C)CO)C(=O)c2c(c3ccccc3n2C)-c2ccccc2CO[C@@H]1CN(C)Cc1ccc(F)cc1	24	-56	.	.	.	.	.
COc1ccc(NC(=O)Nc2ccc3c(c2)C(=O)N([C@@H](C)CO)C[C@H](C)[C@H](CN(C)Cc2ccc4c(c2)OCO4)OCCCC[C@@H](C)O3)cc1	13	-67	103*	103*	54	0	8
CCCN(C)C[C@H]1OCCCC[C@@H](C)Oc2ccc(NS(=O)(=O)c3ccc(C)cc3)cc2C(=O)N([C@H](C)CO)C[C@@H]1C	14	-52	91	.	.	.	.
CN(C)C(=O)C[C@H]1CC[C@@H](NC(=O)Nc2cccc(F)c2)[C@@H](CO)O1	2	22	.	.	.	.	.
C[C@@H]1CCCCO[C@H](CN(C)C(=O)Nc2ccc(F)cc2)[C@@H](C)CN([C@H](C)CO)C(=O)c2cc(NC(=O)Nc3ccc(C(F)(F)F)cc3)ccc2O1	4	-7	?	105*	101*	16	24
Cc1cccc(S(=O)(=O)N2CC[C@@H]3[C@H](CO)N(C)c4ccc(Br)cc4[C@@H]32)c1	-1	24	?	111*	31	24	-2
O=C(C[C@@H]1CC[C@@H]2[C@H](COC[C@@H](O)CN2S(=O)(=O)c2cccc(Cl)c2)O1)NCCCN1CCOCC1	20	16	.	.	.	.	.
